NS1 inh – blocks influenza NS1 protein function | Potency, µM (titrated, usually from 46.1 µM), for the others: top-dose activity, positive = more growth | 270,000 tested, 0.4% active | AID 2326; calls by dose curve; further: potency means the concentration at half of the fitted maximal effect; actives are rising curves; nearly all actives have a fitted effect of over 50% in size
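S. cerevisiae expressing influenza A NS1, grown in glucose, washed, then diluted 1:100 into pH 6.0 -URA galactose medium with 23 nl compound. Growth recovery read as OD600; NS1-free strain serves as control.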
Cycloheximide cs – counter-screen for Shiga toxin inhibitors: cycloheximide protein synthesis inhibition; cell reporter, cycloheximide protein synthesis inhibition counterscreen; AID 2314; max response, %; 300,000 tested, 12% active; in the data active means max response mostly above about 13%, no sharp cut-off; inactive means mostly below about 14%; further: read at 38.3 µM for the half of the compounds with a filed dose; 0% is about no effect
Pf growth 96h – P. falciparum growth inhibition at 96 hours; P. falciparum luciferase reporter growth, 96 h; Potency, µM (top dose mostly 28.7 µM), inactives show at the top dose activity change, negative = inhibition, most hits filed as inhibitors; AID 504834; 320,000 tested, 6.9% active; further: potency means the concentration at half of the fitted maximal effect; on the % scale 0 is the no-effect control and ±100 the full control effect
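P. falciparum expressing integrated firefly luciferase grown in erythrocytes (2% hematocrit, 0.05% parasitemia final) with compounds for 96 hours at 37 C, 5% CO2. Growth inhibition read as loss of luminescence after adding luciferase detection reagent.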
Sm TGR inh – inhibitors of Schistosoma mansoni thioredoxin glutathione reductase; purified TGR, DTNB reduction, TNB absorbance 405 nm; Potency, µM (series often up to 114 µM), for inactives: top-dose activity change, negative = inhibition, hits mostly inhibitors; AID 485364; Q962Y6; 360,000 tested, 3% active; further: potency means the concentration at half of the fitted maximal effect; on the % scale 0 is the no-effect control and ±100 the full control effect; nearly all actives have a fitted effect of over 60% in size
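TGR 20 nM + NADPH 100 uM (dispensed conc.), cpd preinc 15 min RT; start with NADPH (500 uM addition) then DTNB (15 mM addition). Kinetic TNB absorbance, 405 nm filter. Four-parameter Hill fit across titration.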
Shiga inhibitor – inhibitors of Shiga toxin in Vero cells. 290,000 tested, 9.2% active. Vero cells, Shiga toxin protein synthesis inhibition reporter. inhibition, % at 38.7 µM; in the data active means inhibition mostly above about 28%, no sharp cut-off; inactive means mostly below about 43%; further: 0% is about no effect
Pf growth 48h – inhibits P. falciparum growth in the first generation, 48 h; Potency, µM (highest dose often 28.7 µM), without a hit: at the highest dose activity change, negative = inhibition, most hits filed as inhibitors; AID 504832; P. falciparum luciferase growth in erythrocytes, 48 h; 310,000 tested, 5.9% active; further: potency means the concentration at half of the fitted maximal effect; on the % scale 0 is the no-effect control and ±100 the full control effect
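A one-generation exposure of luciferase-tagged malaria parasites in RPMI 1640/Albumax erythrocyte culture, 37 C and 5% CO2. Inhibition is inferred from decreased luminescence after adding detection reagent.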
Starred values were filed as active, the others as inactive; ? = inconclusive; / = not tested or not shown; [ ] = dose if it differs, or a comment. Compounds with a hit are over-represented: about 21% of the library has one in this group of screens. Unless noted, the call rests on the fitted dose curve; in most records, active means well fitted curve in the direction sought with a large enough effect; inconclusive means small, poorly fitted or top-dose-only effect, or another doubt; inactive means no such curve, though single readings can be large; an effect the other way counts as inactive or inconclusive.

SMILES	NS1 inh	Cycloheximide cs	Pf growth 96h	Sm TGR inh	Shiga inhibitor	Pf growth 48h
CC[n+]1cc(-c2ccccc2)nc(N2CCOCC2)n1	-15%	8	-15%	-9%	13	2.3µM*
Oc1ccc(Br)cc1-c1nc2cnccn2c1NC1CCCCC1	-151%	-6	/	11%	-6	3.3µM*
O=C(C#Cc1cccc([N+](=O)[O-])c1)c1ccccc1	-187%	-6	-7%	-29%	2	/
O=C(Nc1ccccc1)C(Cl)C(=O)c1ccccc1 (stereo unspecified)	-136%	36*	-18%	-26%	/	1%
CCOC(=O)c1sc(NC(=O)C2CC(=O)N(c3ccc(OCC)cc3)C2)nc1C (stereo unspecified)	0%	-2	-6%	2%	-5	31%
Cc1nn(Cc2ccc(F)cc2Cl)c(C)c1[N+](=O)[O-]	-2%	-2	38%[5.75 µM]	/	0	0%
CCCCOC(=O)c1ccc(NC(=O)c2nn(C)cc2Br)cc1	4%	30*	?	4%	79*	?
C/C(CC(=O)Nc1cc(Cl)ccc1Cl)=N\NC(=O)COc1cccc(C)c1	-5%	-4	76%	6%	16	0%
COc1ccc(/C=C/C(=O)c2ccccc2)c(OC)c1	/	23*	4%	-1%	74*	161%
COc1ccc(-c2ccc(SCC(=O)Nc3nnc(C)s3)nn2)cc1	/	28	?	0%	13	21%
CS(=O)(=O)N1N=C(c2ccco2)CC1c1ccc(Cl)cc1 (stereo unspecified)	21%	30*	9%	?	18	36%
NC(=S)N/N=C/c1cn(-c2ccccc2)nc1-c1cccnc1	2%	19*	?	7%	22	?
Cc1occc1-c1nnc(SCC(=O)N2CCOCC2)n1Cc1ccco1	-6%	-3	0%	?	-6	9%
CN1CCN(C(=O)CN2C(=O)NC(C)(c3ccc4ccccc4c3)C2=O)CC1 (stereo unspecified)	/	/	?	-1%	/	9%
C/C(=N\NC(=O)c1ccn(C)n1)c1ccc(NC(=O)C2CCCC2)cc1	6%	31*	12%	2%	79*	27%
Cc1nc2ccc(Br)cn2c1C(=O)N/N=C\c1ccccc1Cl	-7%	-1	3.3µM*	-29%	/	70%
O=C(Nc1ccc(S(=O)(=O)N2CCc3ccccc32)cc1)c1ccc2c(c1)OCO2	-67%	31*	?	-8%	36*	4%
CCO[C@@H]1OC(C(=O)N2CCN(Cc3ccccc3)CC2)=C[C@H](c2ccc(Br)cc2)[C@H]1CCCO	-13%	1	13µM*	?	-8	?
O=C(Nc1ccccc1)N1N=C(c2ccc(F)cc2)CC1c1ccc(F)cc1 (stereo unspecified)	11%	-4	?	-7%	32	-79%
Cc1c(Cl)cccc1NC(=S)NCCc1ccccn1	2%	0	?	1%	-14	-5%
O=C(NCCCN1CCOCC1)c1cc(-c2ccc(F)cc2)nc2ccccc12	/	/	6%	-2%	/	-15%
COc1ccc(-c2cn3c(C)c(C(=O)NC(C)(C)C)sc3n2)cc1	-1%	30*	92%	-1%	41*	71%
Cn1c(NC(=O)CCC2CCCCC2)cc(=O)n(C)c1=O	-54%	71*	?	-21%	113*	/
COC(=O)c1ccccc1NC(=S)NC(=O)CC(C)C	3%	13	42%	-23%	-3	19%
COc1cccc(-c2nnc(SCc3ccccn3)n2C)c1	5%	17*	/	2%	75	39%
CN1CCN(C(=S)SCC(=O)Nc2nc(-c3ccccc3)c(-c3ccccc3)o2)CC1	19%	4	2%	4%	-5	10%

Bioassay records as filed in PubChem BioAssay.
